# Measurements: the supplement of paper PMC10037445
# The full ranking holds about 2,900 compounds; the median of “NF-kB SEAP reporter activity, fold change vs agonist alone” is about 0.99, and the highest 2% start at about 2.6. The full list was thinned out, with the highest values kept by preference.
# Columns and labels:
# [1] = system: RAW-Dual; experiment: NF-kB SEAP reporter activity, fold change vs agonist alone; cytotoxicity flag (confluency mask): cytotoxic (confluency <70% of control); higher = enhanced NF-kB activity
# Method in brief: (§1)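 RAW-Dual macrophages (50,000 cells/well in DMEM, 384-well plates) received 50 nL of library stock by pin tool, then a PRR agonist 1 h later, and were kept at 37 °C, 5% CO2. After 20 hours, supernatant was read for IRF by QuantiLuc luminescence and for NF-κB by QuantiBlue absorbance at 620 nm. Reporter activity is fold change over agonist-alone wells. Cytotoxic wells had IncuCyte confluency below 70% of agonist controls in both mask sets.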
# [2] = system: RAW-Dual; experiment: NF-kB SEAP reporter activity, fold change vs agonist alone; higher = enhanced NF-kB activity
# Method in brief: as §1
# [3] = system: RAW-Dual; experiment: NF-kB SEAP reporter activity, fold change vs agonist alone; cytotoxicity flag (confluency mask): not cytotoxic; higher = enhanced NF-kB activity
# Method in brief: as §1
# [4] = agonist: ODN 1826 (TLR9) 0.5 ug/mL
# [5] = agonist: Pam2CSK4 (TLR2/6) 0.1 ug/mL
# [6] = agonist: Pam3CSK4 (TLR2/1) 0.1 ug/mL
# [7] = library stock concentration (final ~1000-fold dilution): 10 mM, cytotoxicity flag (confluency mask): cytotoxic (confluency <70% of control), agonist: Imiquimod (TLR7) […]
# [8] = library stock concentration (final ~1000-fold dilution): 10 mM, cytotoxicity flag (confluency mask): cytotoxic (confluency <70% of control), agonist: MPLA (TLR4) […]
# [9] = library stock concentration (final ~1000-fold dilution): 10 mM, cytotoxicity flag (confluency mask): not cytotoxic, agonist: Imiquimod (TLR7) […]
# [10] = library stock concentration (final ~1000-fold dilution): 10 mM, cytotoxicity flag (confluency mask): not cytotoxic, agonist: MPLA (TLR4) […]
compound,measurement,setting,value
CC(C)COCC(CN(Cc1ccccc1)c1ccccc1)N1CCCC1.Cl.O (configuration not stated) (library stock concentration (final ~1000-fold dilution): 10 mM),NF-kB SEAP reporter activity,[1]; agonist: LPS (TLR4) 0.1 ug/mL,0.71
same,NF-kB SEAP reporter activity,[1]; [4],1.2
same,NF-kB SEAP reporter activity,[1]; [5],0.673
same,NF-kB SEAP reporter activity,[1]; [6],1.09
CC(Oc1ccc2[nH]nc(/C=C/c3cnn(CCO)c3)c2c1)c1c(Cl)cncc1Cl (configuration not stated),NF-kB SEAP reporter activity,[2]; [7],0.251
same,NF-kB SEAP reporter activity,[2]; [8],0.215
CC(Oc1ccc2[nH]nc(/C=C/c3cnn(CCO)c3)c2c1)c1c(Cl)cncc1Cl (configuration not stated) (library stock concentration (final ~1000-fold dilution): 10 mM),NF-kB SEAP reporter activity,[1]; agonist: LPS (TLR4) 0.1 ug/mL,0.225
same,NF-kB SEAP reporter activity,[1]; [4],0.187
same,NF-kB SEAP reporter activity,[1]; [5],0.0607
same,NF-kB SEAP reporter activity,[1]; [6],0.139
CC1(c2nc3c(C(N)=O)cccc3[nH]2)CCCN1 (configuration not stated),NF-kB SEAP reporter activity,[2]; [9],1.05
same,NF-kB SEAP reporter activity,[2]; [10],0.99
CC1(c2nc3c(C(N)=O)cccc3[nH]2)CCCN1 (configuration not stated) (library stock concentration (final ~1000-fold dilution): 10 mM),NF-kB SEAP reporter activity,[3]; agonist: LPS (TLR4) 0.1 ug/mL,1.14
same,NF-kB SEAP reporter activity,[3]; [4],0.972
same,NF-kB SEAP reporter activity,[3]; [5],0.955
same,NF-kB SEAP reporter activity,[3]; [6],0.991
C=CC(=O)Nc1cc(Nc2nccc(-n3cc(CN(C)C)c(-c4ccccc4)n3)n2)c(OC)cc1N1CCOCC1,NF-kB SEAP reporter activity,"[2]; library stock concentration (final ~1000-fold dilution): 2 mM, cytotoxicity flag (confluency mask): not cytotoxic, agonist: Imiquimod (TLR7) […]",1.12
same,NF-kB SEAP reporter activity,"[2]; library stock concentration (final ~1000-fold dilution): 2 mM, cytotoxicity flag (confluency mask): not cytotoxic, agonist: MPLA (TLR4) […]",1.02
C=CC(=O)Nc1cc(Nc2nccc(-n3cc(CN(C)C)c(-c4ccccc4)n3)n2)c(OC)cc1N1CCOCC1 (library stock concentration (final ~1000-fold dilution): 2 mM),NF-kB SEAP reporter activity,[3]; agonist: LPS (TLR4) 0.1 ug/mL,1.37
same,NF-kB SEAP reporter activity,[3]; [4],0.945
same,NF-kB SEAP reporter activity,[3]; [5],0.927
same,NF-kB SEAP reporter activity,[3]; [6],1.01
Cc1ccc(Sc2cncc3sc(C(N)=O)cc23)cc1 (library stock concentration (final ~1000-fold dilution): 10 mM),NF-kB SEAP reporter activity,[3]; agonist: LPS (TLR4) 0.1 ug/mL,2.89
same,NF-kB SEAP reporter activity,[3]; [4],2.2
same,NF-kB SEAP reporter activity,[3]; [5],1.62
same,NF-kB SEAP reporter activity,[3]; [6],3.34
Cc1ccc(Sc2cncc3sc(C(N)=O)cc23)cc1,NF-kB SEAP reporter activity,[2]; [9],2.48
same,NF-kB SEAP reporter activity,[2]; [10],1.93
O=C(CCCCCCCC(=O)NCCO)NCCO (library stock concentration (final ~1000-fold dilution): 10 mM),NF-kB SEAP reporter activity,[3]; agonist: LPS (TLR4) 0.1 ug/mL,1.2
same,NF-kB SEAP reporter activity,[3]; [4],0.998
same,NF-kB SEAP reporter activity,[3]; [5],0.991
same,NF-kB SEAP reporter activity,[3]; [6],0.856
O=C(CCCCCCC(=O)NO)NO,NF-kB SEAP reporter activity,[2]; [9],2.03
same,NF-kB SEAP reporter activity,[2]; [10],2.57
O=C(CCCCCCC(=O)Nc1ccccc1)NO,NF-kB SEAP reporter activity,[2]; [7],2.38
same,NF-kB SEAP reporter activity,[2]; [8],2.6
O=C(CCCCCCCC(=O)NCCO)NCCO,NF-kB SEAP reporter activity,[2]; [9],0.913
same,NF-kB SEAP reporter activity,[2]; [10],1.03
O=C(CCCCCCC(=O)NO)NO (library stock concentration (final ~1000-fold dilution): 10 mM),NF-kB SEAP reporter activity,[3]; agonist: LPS (TLR4) 0.1 ug/mL,3.77
same,NF-kB SEAP reporter activity,[3]; [4],1.62
same,NF-kB SEAP reporter activity,[3]; [5],0.78
same,NF-kB SEAP reporter activity,[3]; [6],1.21
CCCCCCCCCCCCCCCCCC(=O)O (library stock concentration (final ~1000-fold dilution): 10 mM),NF-kB SEAP reporter activity,[3]; agonist: LPS (TLR4) 0.1 ug/mL,0.849
same,NF-kB SEAP reporter activity,[3]; [4],1.02
same,NF-kB SEAP reporter activity,[3]; [5],0.95
same,NF-kB SEAP reporter activity,[3]; [6],1.17
CCc1ccc(NC(=O)Nc2ccccc2)cc1 (library stock concentration (final ~1000-fold dilution): 10 mM),NF-kB SEAP reporter activity,[3]; agonist: LPS (TLR4) 0.1 ug/mL,1.12
same,NF-kB SEAP reporter activity,[3]; [4],0.823
same,NF-kB SEAP reporter activity,[3]; [5],0.702
same,NF-kB SEAP reporter activity,[3]; [6],0.652
CCCCCCCCCCCCCCCCCC(=O)O,NF-kB SEAP reporter activity,[2]; [9],0.96
same,NF-kB SEAP reporter activity,[2]; [10],1.05
CCc1ccc(NC(=O)Nc2ccccc2)cc1,NF-kB SEAP reporter activity,[2]; [9],0.892
same,NF-kB SEAP reporter activity,[2]; [10],1.01
CCCC(=O)Nc1cccc(NC(=O)c2ccccc2Br)c1 (library stock concentration (final ~1000-fold dilution): 10 mM),NF-kB SEAP reporter activity,[3]; agonist: LPS (TLR4) 0.1 ug/mL,0.939
same,NF-kB SEAP reporter activity,[3]; [4],0.996
same,NF-kB SEAP reporter activity,[3]; [5],0.966
same,NF-kB SEAP reporter activity,[3]; [6],1.15
CCCC(=O)Nc1cccc(NC(=O)c2ccccc2Br)c1,NF-kB SEAP reporter activity,[2]; [9],1.06
same,NF-kB SEAP reporter activity,[2]; [10],0.952
O=C(CCCCCCC(=O)Nc1ccccc1)NO (library stock concentration (final ~1000-fold dilution): 10 mM),NF-kB SEAP reporter activity,[1]; agonist: LPS (TLR4) 0.1 ug/mL,6.47
same,NF-kB SEAP reporter activity,[1]; [4],2.34
same,NF-kB SEAP reporter activity,[1]; [5],0.808
same,NF-kB SEAP reporter activity,[1]; [6],1.86
Br.COc1cc(Br)c(Nc2nc(-c3c(C)nc4ncccn34)cs2)c(Br)c1 (library stock concentration (final ~1000-fold dilution): 10 mM),NF-kB SEAP reporter activity,[3]; agonist: LPS (TLR4) 0.1 ug/mL,1.91
same,NF-kB SEAP reporter activity,[3]; [4],1.96
same,NF-kB SEAP reporter activity,[3]; [5],0.305
same,NF-kB SEAP reporter activity,[3]; [6],0.861
Br.COc1cc(Br)c(Nc2nc(-c3c(C)nc4ncccn34)cs2)c(Br)c1,NF-kB SEAP reporter activity,[2]; [9],1.42
same,NF-kB SEAP reporter activity,[2]; [10],2.42
Cl.O=C1CN2Cc3c(ccc(Cl)c3Cl)NC2=N1,NF-kB SEAP reporter activity,[2]; [9],1.34
same,NF-kB SEAP reporter activity,[2]; [10],1.26
Cl.O=C1CN2Cc3c(ccc(Cl)c3Cl)NC2=N1 (library stock concentration (final ~1000-fold dilution): 10 mM),NF-kB SEAP reporter activity,[3]; agonist: LPS (TLR4) 0.1 ug/mL,0.887
same,NF-kB SEAP reporter activity,[3]; [4],1.24
same,NF-kB SEAP reporter activity,[3]; [5],0.872
same,NF-kB SEAP reporter activity,[3]; [6],1.01
CC(C)CC(NP(=O)(O)OC1OC(C)C(O)C(O)C1O)C(=O)NC(Cc1c[nH]c2ccccc12)C(=O)O (configuration not stated),NF-kB SEAP reporter activity,[2]; [9],0.973
same,NF-kB SEAP reporter activity,[2]; [10],1.03
CC(C)CC(NP(=O)(O)OC1OC(C)C(O)C(O)C1O)C(=O)NC(Cc1c[nH]c2ccccc12)C(=O)O (configuration not stated) (library stock concentration (final ~1000-fold dilution): 10 mM),NF-kB SEAP reporter activity,[3]; agonist: LPS (TLR4) 0.1 ug/mL,1.04
same,NF-kB SEAP reporter activity,[3]; [4],0.986
same,NF-kB SEAP reporter activity,[3]; [5],1.05
same,NF-kB SEAP reporter activity,[3]; [6],1.41
